Experimental data published in PubChem BioAssay (NCI).
Where “and” joins values, the source holds several entries; their conditions need not be identical. Equal entries are not always repeated. Compounds without any hit were thinned out: in the full panel of roughly 83,000, 20% have a hit.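 Single-dose data. Exposure time 48 hours. Values below 10 considered active.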 Calls of active or inactive are those of the source.

Assays:
Experiment in all cases: NCI-60 one-dose screen, 48 h (100 = growth as untreated, 0 = no growth, -100 = all killed)
Conditions in all cases: 10 µM unless noted
DU-145 prostate = tested on: DU-145 prostate
K-562 leukemia = tested on: K-562 leukemia
MALME-3M melanoma = tested on: MALME-3M melanoma
MDA-MB-231 breast = tested on: MDA-MB-231 breast
RXF 393 renal = tested on: RXF 393 renal
SF-268 CNS = tested on: SF-268 CNS
SF-295 CNS = tested on: SF-295 CNS
SF-539 CNS = tested on: SF-539 CNS
UACC-257 melanoma = tested on: UACC-257 melanoma
M14 melanoma = tested on: M14 melanoma

Measured: growth

Cc1ccc(O)cc1Nc1nc(SCCN2CCOCC2)nc2c1cnn2CC(Cl)c1ccc(Br)cc1 (stereo not given)
inactive: DU-145 prostate 29.5% | SF-268 CNS 23.6% | SF-539 CNS 10.7% | UACC-257 melanoma 18.1%
active: K-562 leukemia -38.6% | MALME-3M melanoma 1.03% | MDA-MB-231 breast -30.6% | RXF 393 renal -24.3% | SF-295 CNS -2.67% | M14 melanoma 9.14%

Cn1cc(-c2cc(N)n3nc(-c4c[nH]c5ccccc45)cc3n2)c2ccccc21
inactive: K-562 leukemia 11.4%
active: DU-145 prostate -89.1% | MALME-3M melanoma -94.8% | MDA-MB-231 breast -89.8% | RXF 393 renal -72.5% | SF-268 CNS -51.3% | SF-295 CNS -90.3% | SF-539 CNS -99.5% | UACC-257 melanoma -92% | M14 melanoma -81.5%

COc1ccc2[nH]cc(-c3cc4nc(-c5cn(C)c6ncc(Br)cc56)cc(N)n4n3)c2c1
active: DU-145 prostate -70.7% | K-562 leukemia -27.4% | MALME-3M melanoma -87% | MDA-MB-231 breast -83.8% | RXF 393 renal -77.2% | SF-268 CNS -44% | SF-295 CNS -77.4% | SF-539 CNS -95.4% | UACC-257 melanoma -82.3% | M14 melanoma -85.2%

CC(C)(C)c1cc(-c2cc(-c3ccccc3)[nH]c(=O)c2C#N)cc(C(C)(C)C)c1
active: MDA-MB-231 breast -21.4% | RXF 393 renal -2.55% | SF-295 CNS 0.897%
inactive: DU-145 prostate 34.5% | K-562 leukemia 62.9% | MALME-3M melanoma 37.6% | SF-268 CNS 40.8% | SF-539 CNS 21.1% | UACC-257 melanoma 43.1% | M14 melanoma 40.2%

CC1=C(C(=O)OCc2ccccc2)C(c2ccc(N(C)C)cc2)n2c(nc3ccccc32)N1 (stereo not given)
inactive: DU-145 prostate 99.6% | K-562 leukemia 58% | MALME-3M melanoma 75.9% | MDA-MB-231 breast 91.6% | RXF 393 renal 74.6% | SF-268 CNS 81.7% | SF-295 CNS 57.3% | SF-539 CNS 86.4% | UACC-257 melanoma 85.7% | M14 melanoma 80.4%

Cc1cc(C(NC(=O)C2CC3(CC(Nc4cccc5c4C(=O)N(C4CCC(=O)NC4=O)C5=O)C3)C2)c2ccc3c(c2)OC(F)(F)O3)c(O)c2ncccc12 (stereo not given)
inactive: DU-145 prostate 17.2% | K-562 leukemia 10.8% | MDA-MB-231 breast 25.2% | RXF 393 renal 23% | SF-268 CNS 14.4%
active: MALME-3M melanoma 9.46% | SF-295 CNS 8.11% | SF-539 CNS -24.9% | UACC-257 melanoma -11% | M14 melanoma -30.4%

Cn1cc(-c2cc3nc(-c4cn(C)c5ncccc45)cc(N)n3n2)c2cc(F)ccc21
active: MDA-MB-231 breast 3.66% | RXF 393 renal -14.4%
inactive: DU-145 prostate 21.8% | K-562 leukemia 20.7% | MALME-3M melanoma 62% | SF-268 CNS 52.3% | SF-295 CNS 28.3% | SF-539 CNS 12.8% | UACC-257 melanoma 72.7% | M14 melanoma 71.2%

COc1cc(CNC(=O)[C@]23CCC(C)(C)CC2C2=CCC4[C@@]5(C)CCC(OC(C)=O)C(C)(C)C5CC[C@@]4(C)[C@]2(C)CC3)ccc1OCc1cn(-c2ccc(Cl)cc2Cl)nn1 (stereo not given in full)
inactive: DU-145 prostate 116% | K-562 leukemia 85.5% | MALME-3M melanoma 99% | MDA-MB-231 breast 88.8% | RXF 393 renal 116% | SF-268 CNS 110% | SF-295 CNS 100% | SF-539 CNS 101% | UACC-257 melanoma 88.6% | M14 melanoma 98.2%

COc1ccc(-c2cc(C(=O)N=Nc3c(O)[nH]c4ccc(Cl)cc34)c3ccccc3n2)cc1
inactive: DU-145 prostate 19% | K-562 leukemia 64.8% | MALME-3M melanoma 90.1% | RXF 393 renal 133% | SF-268 CNS 68.8% | SF-295 CNS 96.7% | SF-539 CNS 44.8% | UACC-257 melanoma 106% | M14 melanoma 76.9%
active: MDA-MB-231 breast -44.2%

CCCCN1C(=O)/C(=C\C(=O)c2cc3ccccc3oc2=O)c2ccccc21
inactive: DU-145 prostate 85.8% | MALME-3M melanoma 69% | MDA-MB-231 breast 48.2% | RXF 393 renal 60.1% | SF-268 CNS 87.5% | SF-295 CNS 101% | SF-539 CNS 80.2% | UACC-257 melanoma 105% | M14 melanoma 53.5%
active: K-562 leukemia -36.9%

Cc1ccc(NC(=O)N/N=C/c2c[nH]c3ccccc23)c(C)c1
inactive: DU-145 prostate 12.9% | K-562 leukemia 10.5% | MALME-3M melanoma 52.8% | MDA-MB-231 breast 21.1% | SF-268 CNS 11.8% | UACC-257 melanoma 46.5% | M14 melanoma 12.5%
active: RXF 393 renal -12.3% | SF-295 CNS 5.78% | SF-539 CNS -5.67%

CCc1ccccc1NC(=O)N/C(N)=N/c1nc2ccccc2s1
inactive: K-562 leukemia 10.6% | RXF 393 renal 11.8% | SF-268 CNS 29.6% | UACC-257 melanoma 49.7%
active: DU-145 prostate -8.39% | MALME-3M melanoma 5.84% | MDA-MB-231 breast -21.3% | SF-295 CNS -9.81% | SF-539 CNS -50.4% | M14 melanoma 9.76%

Cc1nn(-c2ccccc2)c2nc(C)n(C(=O)N/N=C/c3ccccc3)c(=O)c12
inactive: DU-145 prostate 114% | K-562 leukemia 95.6% | MALME-3M melanoma 91.5% | MDA-MB-231 breast 91.8% | RXF 393 renal 111% | SF-268 CNS 104% | SF-295 CNS 94.9% | SF-539 CNS 93.8% | UACC-257 melanoma 106% | M14 melanoma 98.5%

COc1ccc(N=Nc2c(N)nn3c(-c4cc5ccccc5oc4=O)ccnc23)cc1
active: MDA-MB-231 breast -3.18%
inactive: DU-145 prostate 61.9% | K-562 leukemia 51.5% | MALME-3M melanoma 49.3% | RXF 393 renal 10.1% | SF-268 CNS 57.8% | SF-295 CNS 34.5% | SF-539 CNS 15.2% | UACC-257 melanoma 88.4% | M14 melanoma 59.5%

Cc1ccc(C(=O)Nc2cc(-n3ccnc3C)cc(C(F)(F)F)c2)cc1C#Cc1cnc2cccnn12
active: K-562 leukemia -3.69% | MALME-3M melanoma -35.6% | MDA-MB-231 breast -37.5% | RXF 393 renal -54.6% | SF-295 CNS -60.9% | SF-539 CNS -81.8% | UACC-257 melanoma 3.43% | M14 melanoma -20%
inactive: DU-145 prostate 18.6% | SF-268 CNS 25.7%

O=C(CSc1nnc(-c2ccc(-c3nc4ccc(Cl)cc4[nH]3)cc2)o1)Nc1ccc(Cl)cc1
inactive: K-562 leukemia 11.2% | SF-295 CNS 27.6%
active: DU-145 prostate 6.16% | MALME-3M melanoma -23.8% | MDA-MB-231 breast -51.5% | RXF 393 renal -49% | SF-268 CNS 8.68% | SF-539 CNS -95.3% | UACC-257 melanoma 3.38% | M14 melanoma 1.01%

Cc1ccc(C(=O)Nc2cc(-n3ccnc3)cc(C(F)(F)F)c2)cc1-n1cc(-c2cnc3cccnn23)nn1
active: K-562 leukemia 9.87% | MALME-3M melanoma -7.64%
inactive: DU-145 prostate 111% | MDA-MB-231 breast 31.5% | RXF 393 renal 94.8% | SF-268 CNS 120% | SF-295 CNS 107% | SF-539 CNS 84.7% | UACC-257 melanoma 47.8% | M14 melanoma 25.4%

Cc1cc(C)c2[nH]c(=O)c(C(c3nnnn3Cc3ccc4c(c3)OCO4)N3CCN(C)CC3)cc2c1 (stereo not given)
inactive: DU-145 prostate 103% | K-562 leukemia 107% | MALME-3M melanoma 110% | MDA-MB-231 breast 112% | RXF 393 renal 114% | SF-268 CNS 101% | SF-295 CNS 104% | SF-539 CNS 104% | UACC-257 melanoma 110% | M14 melanoma 111%

FC(F)(F)c1cc2c(Cl)ncnc2n1CCN1CCOCC1
inactive: DU-145 prostate 73.6% | MALME-3M melanoma 88.1% | MDA-MB-231 breast 56.4% | RXF 393 renal 100% | SF-268 CNS 64.5% | SF-295 CNS 86.7% | SF-539 CNS 87% | UACC-257 melanoma 75.5% | M14 melanoma 44.9%
active: K-562 leukemia 0.361%

Cn1cc(-c2cc(N)n3nc(-c4c[nH]c5ccccc45)cc3n2)c2cc(Cl)ccc21
active: DU-145 prostate -62.6% | K-562 leukemia 7.97% | MALME-3M melanoma -78% | MDA-MB-231 breast -85.5% | RXF 393 renal -84.7% | SF-268 CNS -46.3% | SF-295 CNS -88% | SF-539 CNS -92.2% | UACC-257 melanoma -84.3% | M14 melanoma -75.5%

COc1ccc(-c2nc3ccc(-c4nnc(SCc5ccccc5)o4)cc3[nH]2)cc1
active: MALME-3M melanoma -74.9% | MDA-MB-231 breast -67.3% | RXF 393 renal -75.3% | SF-268 CNS -6.18% | SF-295 CNS -75% | SF-539 CNS -99.7% | M14 melanoma 5.59%
inactive: DU-145 prostate 10.2% | K-562 leukemia 11.2% | UACC-257 melanoma 21.8%

O=C(CSc1nnc(-c2ccc(-c3nc4ccccc4[nH]3)cc2)o1)Nc1ccc(Br)cc1
active: MDA-MB-231 breast -29.1% | RXF 393 renal -62% | SF-539 CNS -89.8% | M14 melanoma -0.614%
inactive: DU-145 prostate 13.8% | K-562 leukemia 11% | MALME-3M melanoma 31.9% | SF-268 CNS 48.7% | SF-295 CNS 53.8% | UACC-257 melanoma 61.9%

COc1ccc(-c2cc(C(=O)Oc3ccc(C=O)cc3OC)nn2-c2ccc(S(C)(=O)=O)cc2)cc1
inactive: DU-145 prostate 110% | K-562 leukemia 96.1% | MALME-3M melanoma 105% | MDA-MB-231 breast 94.3% | RXF 393 renal 122% | SF-268 CNS 103% | SF-295 CNS 110% | SF-539 CNS 106% | UACC-257 melanoma 115% | M14 melanoma 117%

COc1ccc(NC2=C(I)C(=O)C(C)=C(C)C2=O)cc1
active: K-562 leukemia 1.44% | MDA-MB-231 breast -8.44% | SF-539 CNS -28.1% | UACC-257 melanoma -14.2%
inactive: DU-145 prostate 86.2% | MALME-3M melanoma 77.7% | RXF 393 renal 58.6% | SF-268 CNS 45.3% | SF-295 CNS 79% | M14 melanoma 96.1%

COc1cc(C=O)ccc1Oc1nc(Nc2ccc(F)cc2)nc(N(C)C)n1
inactive: DU-145 prostate 90% and 72.7% | K-562 leukemia 55.6% and 35.2% | MALME-3M melanoma 75.8% and 82.1% | MDA-MB-231 breast 90.1% and 76.2% | RXF 393 renal 91.9% and 64.9% | SF-268 CNS 73.2% and 66.9% | SF-295 CNS 65.5% and 82.7% | SF-539 CNS 92.9% and 42.8% | UACC-257 melanoma 57.7% and 102% | M14 melanoma 93.4% and 65.3%
